# Laboratory results reported in PMC7862700, “An all-to-all approach to the identification of sequence-specific readers for epigenetic DNA modifications on cytosine”.
# Experiments:
# Assay in all cases: DAPPL (digital affinity profiling via proximity ligation, sequencing); 10 mM Tris-HCl pH 7.5, 50 mM NaCl, 1 mM DTT, 4% glycerol, room temperature, 30 min; GST-TFs on glutathione beads, 16-mer random dsDNA library, 0.1% formaldehyde crosslink after washing; high values mean tight binding
# Settings in all cases: protein: recombinant; tags: N-terminal GST; dsDNA, one strand shown
# [1] = molecular target: T1, FLI1 (Homo sapiens, UniProt Q01543 1-452)
# T1 sequence: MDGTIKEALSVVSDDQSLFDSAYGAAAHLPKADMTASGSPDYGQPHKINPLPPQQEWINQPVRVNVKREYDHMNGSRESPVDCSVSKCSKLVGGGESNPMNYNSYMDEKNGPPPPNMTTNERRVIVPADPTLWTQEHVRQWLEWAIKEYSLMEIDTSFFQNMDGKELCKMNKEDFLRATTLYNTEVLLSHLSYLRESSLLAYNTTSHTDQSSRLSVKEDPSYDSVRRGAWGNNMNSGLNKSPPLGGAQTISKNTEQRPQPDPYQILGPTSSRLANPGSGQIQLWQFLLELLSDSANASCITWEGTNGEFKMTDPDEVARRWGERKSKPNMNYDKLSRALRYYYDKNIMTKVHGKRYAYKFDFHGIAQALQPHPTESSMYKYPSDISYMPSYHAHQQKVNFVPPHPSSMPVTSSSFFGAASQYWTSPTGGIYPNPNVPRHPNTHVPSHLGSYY
# Outline: (§1)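 Pools were built from human transcription factors expressed in yeast as GST fusions, captured on glutathione beads and DNA-barcoded, along with a tag-only sample. Incubation with 200 nmole of a 16-mer random double-stranded DNA library lasted 30 min at room temperature in Tris/NaCl/DTT/glycerol buffer, and was followed by washing, 0.1% formaldehyde crosslinking, proximity ligation, PCR amplification and Illumina NextSeq500 sequencing. Binding signal is the quotient of each hexamer's read frequency for a factor and its frequency for the tag-only sample.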
# [2] = molecular target: T2, ELK1 (Homo sapiens, UniProt P19419 1-428)
# T2 sequence: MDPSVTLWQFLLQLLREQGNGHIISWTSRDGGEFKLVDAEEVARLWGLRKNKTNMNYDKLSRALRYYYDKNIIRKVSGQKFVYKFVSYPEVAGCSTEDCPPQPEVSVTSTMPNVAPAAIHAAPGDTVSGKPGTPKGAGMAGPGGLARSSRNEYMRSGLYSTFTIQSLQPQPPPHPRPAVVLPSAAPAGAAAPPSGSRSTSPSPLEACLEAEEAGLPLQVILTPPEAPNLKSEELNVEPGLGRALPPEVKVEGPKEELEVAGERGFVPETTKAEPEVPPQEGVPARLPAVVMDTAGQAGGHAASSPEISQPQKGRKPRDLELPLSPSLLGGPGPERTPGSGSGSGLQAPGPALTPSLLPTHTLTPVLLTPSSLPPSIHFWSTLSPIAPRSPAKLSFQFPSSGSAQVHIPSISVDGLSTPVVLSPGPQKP
# Outline: as §1
# [3] = molecular target: T3, GABPA (Homo sapiens, UniProt Q06546 1-454)
# T3 sequence: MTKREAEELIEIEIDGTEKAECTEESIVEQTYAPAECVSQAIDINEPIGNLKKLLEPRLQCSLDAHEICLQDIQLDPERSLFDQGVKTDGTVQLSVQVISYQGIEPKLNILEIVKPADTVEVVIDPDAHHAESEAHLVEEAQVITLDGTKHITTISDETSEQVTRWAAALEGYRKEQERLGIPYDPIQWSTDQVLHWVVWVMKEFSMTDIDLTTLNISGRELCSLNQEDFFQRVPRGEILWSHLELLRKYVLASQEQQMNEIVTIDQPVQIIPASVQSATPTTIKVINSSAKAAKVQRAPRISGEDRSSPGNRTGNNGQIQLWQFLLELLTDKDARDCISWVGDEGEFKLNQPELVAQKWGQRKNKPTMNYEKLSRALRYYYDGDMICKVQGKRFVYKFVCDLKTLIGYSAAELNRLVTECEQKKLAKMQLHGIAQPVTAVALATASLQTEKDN
# Outline: as §1
# [4] = molecular target: T4, ERG (Homo sapiens, UniProt P11308 1-479)
# T4 sequence: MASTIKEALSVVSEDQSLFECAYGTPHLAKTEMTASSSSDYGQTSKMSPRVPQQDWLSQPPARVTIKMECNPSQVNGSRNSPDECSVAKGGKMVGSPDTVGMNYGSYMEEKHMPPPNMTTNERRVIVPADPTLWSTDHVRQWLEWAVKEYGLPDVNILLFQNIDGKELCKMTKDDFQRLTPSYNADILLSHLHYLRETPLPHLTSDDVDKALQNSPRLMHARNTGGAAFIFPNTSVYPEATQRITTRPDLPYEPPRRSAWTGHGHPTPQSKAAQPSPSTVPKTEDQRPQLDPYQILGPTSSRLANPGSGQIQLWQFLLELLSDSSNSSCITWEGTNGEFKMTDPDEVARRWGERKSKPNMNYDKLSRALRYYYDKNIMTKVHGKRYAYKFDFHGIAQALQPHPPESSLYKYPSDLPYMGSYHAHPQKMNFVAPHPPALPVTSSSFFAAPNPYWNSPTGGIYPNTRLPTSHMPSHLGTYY
# Outline: as §1
# [5] = molecular target: ELF1 (Homo sapiens, UniProt P32519 1-619)
# Outline: as §1
# [6] = molecular target: T5, EHF (Homo sapiens, UniProt Q9NZC4 1-300)
# T5 sequence: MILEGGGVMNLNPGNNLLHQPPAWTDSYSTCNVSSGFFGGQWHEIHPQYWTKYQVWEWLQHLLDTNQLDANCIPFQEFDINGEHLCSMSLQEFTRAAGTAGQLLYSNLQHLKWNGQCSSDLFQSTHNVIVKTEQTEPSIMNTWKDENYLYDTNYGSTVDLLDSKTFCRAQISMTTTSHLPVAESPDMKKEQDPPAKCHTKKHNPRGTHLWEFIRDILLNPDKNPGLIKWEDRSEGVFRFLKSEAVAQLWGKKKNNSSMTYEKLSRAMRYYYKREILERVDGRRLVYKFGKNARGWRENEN
# Outline: as §1
# [7] = molecular target: SPI1 (Homo sapiens, UniProt P17947 1-270)
# Outline: as §1
# [8] = molecular target: SPIB (Homo sapiens, UniProt Q01892 1-262)
# Outline: as §1
# [9] = molecular target: T6, ELK3 (Homo sapiens, UniProt P41970 1-407)
# T6 sequence: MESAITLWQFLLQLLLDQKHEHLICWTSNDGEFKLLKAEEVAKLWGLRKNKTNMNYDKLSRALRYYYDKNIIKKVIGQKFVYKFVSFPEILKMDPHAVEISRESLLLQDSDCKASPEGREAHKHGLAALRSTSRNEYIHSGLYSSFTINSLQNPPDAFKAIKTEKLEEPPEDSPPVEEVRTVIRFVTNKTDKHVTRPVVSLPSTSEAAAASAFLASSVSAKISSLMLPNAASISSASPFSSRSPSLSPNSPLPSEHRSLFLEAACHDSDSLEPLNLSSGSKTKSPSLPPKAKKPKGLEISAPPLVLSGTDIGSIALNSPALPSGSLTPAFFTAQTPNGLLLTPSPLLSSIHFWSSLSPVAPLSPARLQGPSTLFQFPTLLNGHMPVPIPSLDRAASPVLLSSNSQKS
# Outline: as §1
# Chain of ELF1 (P32519 whole entry): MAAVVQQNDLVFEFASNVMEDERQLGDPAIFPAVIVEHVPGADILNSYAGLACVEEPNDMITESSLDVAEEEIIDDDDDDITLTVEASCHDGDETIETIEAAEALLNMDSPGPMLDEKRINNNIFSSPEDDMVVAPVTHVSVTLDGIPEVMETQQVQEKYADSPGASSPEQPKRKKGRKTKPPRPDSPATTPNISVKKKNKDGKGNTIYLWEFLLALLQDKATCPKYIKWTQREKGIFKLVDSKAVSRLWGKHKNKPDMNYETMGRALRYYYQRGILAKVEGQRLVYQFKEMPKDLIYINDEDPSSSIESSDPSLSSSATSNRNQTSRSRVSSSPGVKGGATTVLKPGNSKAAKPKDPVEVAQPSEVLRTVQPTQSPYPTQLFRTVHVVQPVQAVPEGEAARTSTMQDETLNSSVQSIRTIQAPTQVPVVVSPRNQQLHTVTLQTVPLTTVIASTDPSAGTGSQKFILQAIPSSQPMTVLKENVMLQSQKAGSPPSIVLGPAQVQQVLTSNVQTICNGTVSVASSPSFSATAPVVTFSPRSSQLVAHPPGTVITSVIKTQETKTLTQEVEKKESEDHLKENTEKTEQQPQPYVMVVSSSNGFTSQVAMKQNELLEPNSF
# Chain of SPIB (Q01892 whole entry): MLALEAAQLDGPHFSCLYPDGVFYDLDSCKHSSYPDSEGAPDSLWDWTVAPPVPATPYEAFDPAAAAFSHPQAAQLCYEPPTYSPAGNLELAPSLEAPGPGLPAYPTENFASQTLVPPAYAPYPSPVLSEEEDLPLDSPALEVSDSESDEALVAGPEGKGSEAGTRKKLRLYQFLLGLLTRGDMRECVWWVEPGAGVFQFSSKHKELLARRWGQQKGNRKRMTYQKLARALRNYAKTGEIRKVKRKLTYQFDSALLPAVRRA
Sequence,binding signal [1],binding signal [2],binding signal [3],binding signal [4],binding signal [5],binding signal [6],binding signal [7],binding signal [8],binding signal [9]
ATAACT,"1.23 fold enrichment (6-mer frequency, TF over GST control)","1.21 fold enrichment (6-mer frequency, TF over GST control)","1.29 fold enrichment (6-mer frequency, TF over GST control)","1.22 fold enrichment (6-mer frequency, TF over GST control)","1.32 fold enrichment (6-mer frequency, TF over GST control)","1.24 fold enrichment (6-mer frequency, TF over GST control)","1.22 fold enrichment (6-mer frequency, TF over GST control)","1.36 fold enrichment (6-mer frequency, TF over GST control)","1.22 fold enrichment (6-mer frequency, TF over GST control)"
TTATAT,"1.26 fold enrichment (6-mer frequency, TF over GST control)","1.42 fold enrichment (6-mer frequency, TF over GST control)","1.39 fold enrichment (6-mer frequency, TF over GST control)","1.4 fold enrichment (6-mer frequency, TF over GST control)","1.34 fold enrichment (6-mer frequency, TF over GST control)","1.41 fold enrichment (6-mer frequency, TF over GST control)","1.32 fold enrichment (6-mer frequency, TF over GST control)","1.51 fold enrichment (6-mer frequency, TF over GST control)","1.18 fold enrichment (6-mer frequency, TF over GST control)"
AACAAA,"1.18 fold enrichment (6-mer frequency, TF over GST control)","1.16 fold enrichment (6-mer frequency, TF over GST control)","1.1 fold enrichment (6-mer frequency, TF over GST control)","1.18 fold enrichment (6-mer frequency, TF over GST control)","1.14 fold enrichment (6-mer frequency, TF over GST control)","1.17 fold enrichment (6-mer frequency, TF over GST control)","1.16 fold enrichment (6-mer frequency, TF over GST control)","1.15 fold enrichment (6-mer frequency, TF over GST control)","1.27 fold enrichment (6-mer frequency, TF over GST control)"
ACGTCT,"1.13 fold enrichment (6-mer frequency, TF over GST control)","1.2 fold enrichment (6-mer frequency, TF over GST control)","1.14 fold enrichment (6-mer frequency, TF over GST control)","1.22 fold enrichment (6-mer frequency, TF over GST control)","1.17 fold enrichment (6-mer frequency, TF over GST control)","1.13 fold enrichment (6-mer frequency, TF over GST control)","1.15 fold enrichment (6-mer frequency, TF over GST control)","1.35 fold enrichment (6-mer frequency, TF over GST control)","1.18 fold enrichment (6-mer frequency, TF over GST control)"
AACTCA,"1.35 fold enrichment (6-mer frequency, TF over GST control)","1.27 fold enrichment (6-mer frequency, TF over GST control)","1.25 fold enrichment (6-mer frequency, TF over GST control)","1.12 fold enrichment (6-mer frequency, TF over GST control)","1.23 fold enrichment (6-mer frequency, TF over GST control)","1.18 fold enrichment (6-mer frequency, TF over GST control)","1.25 fold enrichment (6-mer frequency, TF over GST control)","1.23 fold enrichment (6-mer frequency, TF over GST control)","1.36 fold enrichment (6-mer frequency, TF over GST control)"
GCTACT,"1.37 fold enrichment (6-mer frequency, TF over GST control)","1.25 fold enrichment (6-mer frequency, TF over GST control)","1.32 fold enrichment (6-mer frequency, TF over GST control)","1.38 fold enrichment (6-mer frequency, TF over GST control)","1.35 fold enrichment (6-mer frequency, TF over GST control)","1.33 fold enrichment (6-mer frequency, TF over GST control)","1.27 fold enrichment (6-mer frequency, TF over GST control)","1.23 fold enrichment (6-mer frequency, TF over GST control)","1.29 fold enrichment (6-mer frequency, TF over GST control)"
ATGATA,"1.22 fold enrichment (6-mer frequency, TF over GST control)","1.23 fold enrichment (6-mer frequency, TF over GST control)","1.16 fold enrichment (6-mer frequency, TF over GST control)","1.26 fold enrichment (6-mer frequency, TF over GST control)","1.24 fold enrichment (6-mer frequency, TF over GST control)","1.32 fold enrichment (6-mer frequency, TF over GST control)","1.2 fold enrichment (6-mer frequency, TF over GST control)","1.21 fold enrichment (6-mer frequency, TF over GST control)","1.34 fold enrichment (6-mer frequency, TF over GST control)"
GTAAAC,"1.16 fold enrichment (6-mer frequency, TF over GST control)","1.26 fold enrichment (6-mer frequency, TF over GST control)","1.26 fold enrichment (6-mer frequency, TF over GST control)","1.19 fold enrichment (6-mer frequency, TF over GST control)","1.17 fold enrichment (6-mer frequency, TF over GST control)","1.25 fold enrichment (6-mer frequency, TF over GST control)","1.25 fold enrichment (6-mer frequency, TF over GST control)","1.25 fold enrichment (6-mer frequency, TF over GST control)","1.25 fold enrichment (6-mer frequency, TF over GST control)"
